Values joined by “and” are separate entries in the source; they are usually repeats but may differ in a detail not shown here. Equal values may be shown once. Results filed as inconclusive are left out. More than one record can exist for a structure, and the calls need not agree. Active and inactive are the calls of the source. Unless noted, the call rests on the fitted dose curve; in most records, active means well fitted curve in the direction sought with a large enough effect; inconclusive means small, poorly fitted or top-dose-only effect, or another doubt; inactive means no such curve, though single readings can be large; an effect the other way counts as inactive or inconclusive. Non-standard residues stand in square brackets, D forms with d. Residues, ends and D or L forms follow the SMILES beside them. Peptide text beside a SMILES is read from it. *: point of attachment. Sta = CC(C)C[C@H](N)[C@@H](O)CC(=O)O; Isovaleryl = CC(C)CC(=O)*

Results on 26 compounds are retold here after PubChem BioAssay (NCATS).

Test [1] concerns the target Calcium and integrin-binding protein 1 (Homo sapiens) (UniProt Q99828). The experiment in a line: Primary qHTS for Identification of Calcium Integrin Binding Protein 1 (CIB1) Competitor (AID 1508620). Further: potency means the concentration at half of the fitted maximal effect. In short, it runs like this: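 Fluorescence polarization competition: GST-tagged CIB1 (1 uM final) preincubated with compound 15 min at room temperature, then FITC-labelled alphaIIb peptide (100 nM final) added. After 15 min at room temperature, polarization read at Ex 480/Em 540.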

Test [2] in a line: Primary qHTS for small molecule stabilizers of the endoplasmic reticulum resident proteome: Secreted ER Calcium Modulated Protein (SERCaMP) assay (AID 1508630). Further: potency means the concentration at half of the fitted maximal effect. The method in brief:
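The SH-SY5Y reporter protocol was run at 3 concentrations up to 38.3 uM (primary) or 11 concentrations (follow-up): 16 h compound, 100 nM thapsigargin for 4 h, then extracellular luciferase luminescence.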

Test [3] in a line: A High-Content qHTS Against Drug Library for the Identification of Small Molecules that Inhibit DYT1 Early Onset Primary Dystonia-Associated Cell Pathology (AID 1645839; calls by dose curve; further: series mostly up to about 46 µM). In short, it runs like this:
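Cells were seeded and left for 24 h, then dosed with compound alongside tetracycline induction of mutant EGFP-TorsinA. They were incubated for 48 h, fixed in 4% paraformaldehyde, permeabilized and imaged for mislocalization (%pathology) and cell count.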
A general note: In qHTS, concentration-response curves come from the screen itself.

For test [4], the target named is Cytochrome P450 2D6 (Homo sapiens) (UniProt P10635). The experiment in a line: Cytochrome P450 family 2 subfamily D member 6 (CYP2D6) small molecule antagonists: luciferase biochemical (cell-free) qHTS assay (AID 1645840; active means well fitted curve in the direction sought with a large enough effect in the repeat runs; an effect the other way counts as inactive or inconclusive; further: nearly all actives have a fitted effect of over 55% in size; further: potency means the concentration at half of the fitted maximal effect). The method in brief: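 P450-Glo CYP2D6 system: proluciferin substrate converted by enzyme to luciferin, read by luminescence proportional to activity. Enzyme-substrate mix with compound 10 min at room temperature, then NADPH regeneration 1 h before detection reagent.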
Sequence of Cytochrome P450 2D6 (Homo sapiens) (P10635 whole entry, looked up): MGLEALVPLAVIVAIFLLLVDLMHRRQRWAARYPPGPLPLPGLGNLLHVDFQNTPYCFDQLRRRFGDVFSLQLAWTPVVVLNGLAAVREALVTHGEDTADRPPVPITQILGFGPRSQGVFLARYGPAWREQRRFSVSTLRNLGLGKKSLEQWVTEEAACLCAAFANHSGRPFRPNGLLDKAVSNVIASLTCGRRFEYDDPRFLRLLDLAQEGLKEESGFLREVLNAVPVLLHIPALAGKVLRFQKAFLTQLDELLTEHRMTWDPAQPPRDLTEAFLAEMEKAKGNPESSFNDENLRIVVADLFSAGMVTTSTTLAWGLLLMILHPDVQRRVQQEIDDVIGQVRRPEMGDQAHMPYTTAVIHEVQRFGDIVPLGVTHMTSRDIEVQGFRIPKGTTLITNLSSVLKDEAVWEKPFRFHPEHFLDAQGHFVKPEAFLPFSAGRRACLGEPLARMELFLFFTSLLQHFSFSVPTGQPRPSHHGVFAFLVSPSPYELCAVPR

Test [5] concerns the target Cytochrome P450 2C9 (Homo sapiens) (UniProt P11712). The experiment in a line: Cytochrome P450 family 2 subfamily C member 9 (CYP2C9) small molecule antagonists: luciferase biochemical (cell-free) qHTS assay (AID 1645842; active means well fitted curve in the direction sought with a large enough effect in the repeat runs; an effect the other way counts as inactive or inconclusive; further: nearly all actives have a fitted effect of over 55% in size; further: potency means the concentration at half of the fitted maximal effect). In short, it runs like this: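 P450-Glo CYP2C9 system: proluciferin substrate with enzyme in mix containing 0.4% BSA, 10 min at room temperature, then NADPH regeneration solution added and incubated 1 h at 37C. Detection reagent stopped reaction; luminescence read after 20 min as RLU.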

The nature of test [6]: Primary qHTS for inhibitors of nuclear receptor binding SET domain protein 2 (NSD2) in an isogenic RCH-ACV NSD2 p.E1099K mutant (9B) (AID 1645876). Further: nearly all actives have a fitted effect of over 70% in size. Further: potency means the concentration at half of the fitted maximal effect. On activity change, negative = viability loss: on the % scale 0 is the no-effect control and ±100 the full control effect.
Test [7] in a line: Primary qHTS for inhibitors of nuclear receptor binding SET domain protein 2 (NSD2) in an RCH-ACV wild type WT cells (2C) (AID 1645877). Further: nearly all actives have a fitted effect of over 70% in size. Further: potency means the concentration at half of the fitted maximal effect.
Test [8] is described as follows: Counterscreen qHTS for small molecule stabilizers of the endoplasmic reticulum resident proteome: GLuc-NoTag assay (AID 1508627).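 Further: SH-SY5Y cells given compound then 100 nM thapsigargin to empty ER calcium; series mostly up to about 76 µM; 0% = thapsigargin alone and -100% = DMSO vehicle control.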 In short, it runs like this: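 Counterscreen line: SH-SY5Y-GLuc-NoTag. Seed, 5 h; compound, 19 h; thapsigargin 100 nM, 4 h; 37C/5% CO2. Readout: secreted GLuc luminescence, coelenterazine 0.07x final, no lysis.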
For orientation: Counterscreens check selectivity or assay interference.

Test [9] is described as follows: Cell Viability qHTS for small molecule stabilizers of the endoplasmic reticulum resident proteome (AID 1508629).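 Further: human SH-SY5Y neuroblastoma cells carrying the GLuc-SERCaMP reporter; compound exposure about 46 h in total before the viability read; on the % scale 0 is the no-effect control and ±100 the full control effect.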 The settings on record: cell viability counter-screen, 100 nM thapsigargin for final 4 h.
In test [10] the target is Cytochrome P450 3A4 (Homo sapiens) (UniProt P08684). The test can be described thus: Cytochrome P450 family 3 subfamily A member 4 (CYP3A4) small molecule antagonists: luciferase qHTS assay (AID 1645841; active means well fitted curve in the direction sought with a large enough effect in the repeat runs; an effect the other way counts as inactive or inconclusive; further: nearly all actives have a fitted effect of over 45% in size). In short, it runs like this: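 P450-Glo CYP3A4 enzyme with proluciferin substrate preincubated 10 min with compound at room temperature, then NADPH regeneration 1 h. Luciferin detection reagent added for 20 min; luminescence recorded. Ketoconazole positive control.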
Sequence of Cytochrome P450 3A4 (Homo sapiens) (P08684 whole entry, looked up): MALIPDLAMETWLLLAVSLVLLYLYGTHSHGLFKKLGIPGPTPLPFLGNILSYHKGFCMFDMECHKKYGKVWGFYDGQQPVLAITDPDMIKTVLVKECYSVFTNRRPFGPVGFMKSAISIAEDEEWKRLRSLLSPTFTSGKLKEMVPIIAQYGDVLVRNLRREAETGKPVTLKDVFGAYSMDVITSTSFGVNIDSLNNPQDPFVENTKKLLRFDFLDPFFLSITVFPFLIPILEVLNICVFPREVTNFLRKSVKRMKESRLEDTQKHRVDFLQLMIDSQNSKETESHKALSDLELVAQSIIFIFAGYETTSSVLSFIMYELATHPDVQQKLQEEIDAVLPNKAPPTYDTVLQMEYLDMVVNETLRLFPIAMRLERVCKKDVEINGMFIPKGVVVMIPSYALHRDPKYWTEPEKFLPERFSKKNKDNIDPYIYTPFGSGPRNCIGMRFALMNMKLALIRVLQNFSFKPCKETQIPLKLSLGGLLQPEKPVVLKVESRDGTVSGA

Sequence of Cytochrome P450 2C9 (Homo sapiens) (P11712 whole entry, looked up): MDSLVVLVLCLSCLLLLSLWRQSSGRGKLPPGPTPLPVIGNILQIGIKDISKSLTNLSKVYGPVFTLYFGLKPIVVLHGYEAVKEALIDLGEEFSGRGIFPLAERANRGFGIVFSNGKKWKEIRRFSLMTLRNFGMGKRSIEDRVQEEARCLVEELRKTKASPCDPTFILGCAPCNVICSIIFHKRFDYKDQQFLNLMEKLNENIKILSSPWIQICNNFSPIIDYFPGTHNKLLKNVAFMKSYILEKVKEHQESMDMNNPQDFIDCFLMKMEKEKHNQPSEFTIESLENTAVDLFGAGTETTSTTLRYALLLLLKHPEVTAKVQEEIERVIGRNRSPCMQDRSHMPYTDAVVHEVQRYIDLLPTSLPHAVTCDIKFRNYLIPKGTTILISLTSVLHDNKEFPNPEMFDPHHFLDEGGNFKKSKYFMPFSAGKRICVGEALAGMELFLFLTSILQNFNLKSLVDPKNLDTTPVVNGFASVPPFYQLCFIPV
Sequence of Calcium and integrin-binding protein 1 (Homo sapiens) (Q99828 whole entry, looked up): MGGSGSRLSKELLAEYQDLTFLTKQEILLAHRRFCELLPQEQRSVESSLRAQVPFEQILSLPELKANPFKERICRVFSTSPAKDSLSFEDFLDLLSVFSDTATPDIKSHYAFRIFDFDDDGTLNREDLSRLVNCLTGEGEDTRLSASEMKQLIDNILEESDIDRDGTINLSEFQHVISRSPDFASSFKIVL

Regarding `CC(C)c1ccc2oc3nc(N)c(C(=O)O)cc3c(=O)c2c1`, the Potency result in test [1], in test [2], in [3], in test [6] and in test [7] was “inactive” in each case. The Potency in test [4] and in [5] was 13.8 µM (active) each time.
Consider `COCCCOc1ccnc(CS(=O)c2nc3ccccc3[nH]2)c1C` (centres undefined), for which the Potency was 39.8 µM (active) and inactive in [1]; “inactive and 15.1 µM (active)” in [5]. Besides, the Potency entry in test [2], in test [3], in test [4], in [6] and in [7] was “inactive” each time.
As for `CNC[C@@H](O)[C@@H](O)[C@H](O)[C@H](O)CO`, the Potency entry in test [1] and in test [2] was “inactive” throughout.
As to `CN(C)CCc1c[nH]c2ccc(Cn3cncn3)cc12`, the Potency entry in [1] and in test [2] was “inactive” throughout.
`CC(C)C[C@H](NC(=O)[C@H](Cc1ccccc1)NC(=O)c1cnccn1)B(O)O`: the Potency entry in [1], in [2], in [3], in test [4] and in test [5] was “inactive” throughout. Besides, the Potency is 3.8 nM (active) and 5.2 nM (active) and 26.3 nM (active) in test [6]; 3.8 nM (active) and 6.5 nM (active) and 18.6 nM (active) in test [7].
`O=C(O)c1cn(-c2ccc(F)cc2)c2cc(N3CCNCC3)c(F)cc2c1=O`: the Potency entry in test [1], in test [8], in [2], in test [3], in test [4] and in test [5] was “inactive” throughout. Moreover, the Potency entry in test [6] and in test [7] was “inactive” in each case. In [9], the max response is 19.2% (inactive) and 20.4% (inactive). Besides, the compound was called inactive in [10].
Regarding `C[C@H](Cn1cnc2c(N)ncnc21)OCP(=O)(O)O`, the Potency result in test [1] and in test [2] was “inactive” in each case.
Turning to `O=c1c(O)c(-c2ccc(O)cc2O)oc2cc(O)cc(O)c12`, the Potency result in test [1], in [2] and in test [4] was “inactive” each time.
Turning to `Cc1nc(Nc2ncc(C(=O)Nc3c(C)cccc3Cl)s2)cc(N2CCN(CCO)CC2)n1`, the Potency entry in [1], in test [2], in test [4] and in test [5] was “inactive” in each case. Also, the Potency in [6] was 0.7 nM (active) and 12.9 nM (active) and 20.9 nM (active).
Consider `Cc1ncc([N+](=O)[O-])n1CC(C)O` (centres undefined), for which the Potency entry in test [1], in [2], in [3], in test [4], in [5] and in test [6] was “inactive” in each case. The Potency entry in test [7] is “inactive”.
On to `CN1C(C(=O)Nc2ccccn2)=C(O)c2sccc2S1(=O)=O`, for which the Potency entry in test [1], in [2], in [3], in test [4], in [6] and in [7] was “inactive” in each case. Besides, in test [5], the Potency was 12.3 µM (active).
With `Cc1cccc(CN2CCN(C(c3ccccc3)c3ccc(Cl)cc3)CC2)c1` (centres undefined), the Potency result in test [1], in [2] and in test [6] was “inactive” in each case. Further, the Potency in test [4] was 2.45 µM (active); in test [5], 11 µM (active).
As to `CC1=C(C)C(=O)C(C(CCCCCC(=O)O)c2ccccc2)=C(C)C1=O` (centres undefined), the Potency entry in [1], in [2], in test [6] and in test [7] was “inactive” each time. For the same compound, the Potency was 11 µM (active) in [4] and 17.4 µM (active) in test [5].
With `COC(=O)[C@H](Cc1ccccc1)NC(=O)[C@@H](N)CC(=O)O` (H-Asp-Phe-OMe), the Potency result in test [1], in test [2], in test [3], in [4], in test [5] and in test [6] was “inactive” throughout. Also, in test [7], the Potency result is “inactive”.
As to `CC(C)CC(=O)N[C@H](C(=O)N[C@H](C(=O)N[C@@H](CC(C)C)[C@@H](O)CC(=O)N[C@@H](C)C(=O)N[C@@H](CC(C)C)[C@@H](O)CC(=O)O)C(C)C)C(C)C` (Isovaleryl-VV[Sta]A[Sta]-OH), the Potency result in test [1], in test [2], in test [3], in test [4], in [5] and in test [6] was “inactive” in each case. In test [7], the Potency result was “inactive”.
Regarding `CCN(CCO)CCCC(C)Nc1ccnc2cc(Cl)ccc12` (centres undefined), the Potency entry in test [1] and in test [2] was “inactive” each time. Moreover, the % pathology change, negative = correction in test [3] was -8.74% [at 4.63 µM] (inactive). Further, the activity change, negative = viability loss in test [6] is 1.42% [at 4.96 µM] (inactive) and 7.11% [at 4.96 µM] (inactive). Moreover, the outcome in test [7] is “inactive [at 4.96 µM]”.
As to `O=C(NOCC1CC1)c1ccc(F)c(F)c1Nc1ccc(I)cc1Cl`, the Potency result in test [1], in test [2] and in test [4] was “inactive” each time. In addition, the Potency was 0.617 µM (active) in test [5]; 8.41 µM (active) and 23 µM (active) in test [6]; 6.68 µM (active) and 20.5 µM (active) in [7].
Regarding `COc1ccc(C2(C#N)CCC(C(=O)O)CC2)cc1OC1CCCC1` (centres undefined), the Potency result in [1], in test [2], in [4], in test [5], in test [6] and in test [7] was “inactive” each time.
As for `COc1cc2nc(N3CCN(C(=O)C4CCCO4)CC3)nc(N)c2cc1OC` (centres undefined), the Potency entry in test [1], in [2], in [3] and in test [5] was “inactive” throughout. Further, the Potency in [6] was 11.9 µM (active).
As for `Cc1ccc(Nc2nccc(N(C)c3ccc4c(C)n(C)nc4c3)n2)cc1S(N)(=O)=O`, the Potency result in [1], in [2] and in test [3] was “inactive” in each case. Besides, the Potency is 15.5 µM (active) in [5]; 5.31 µM (active) and 1.83 µM (active) and 4.17 µM (active) in test [6]; 9.44 µM (active) and 4.68 µM (active) in test [7].
Consider `O=c1ccc2ccc(O)c(O)c2o1`, for which the Potency result in [1], in test [2] and in test [4] was “inactive” throughout.
`N[C@@H](Cc1cc(I)c(Oc2cc(I)c(O)c(I)c2)c(I)c1)C(=O)O`: the Potency entry in [1], in test [3], in [4], in test [6] and in test [7] was “inactive” throughout. Besides, the Potency result in test [2] is “inactive and 749 nM (active)”.
As for `COc1cc(C(C)=O)ccc1OCCCN1CCC(c2noc3cc(F)ccc23)CC1`, the Potency result in [1], in [2] and in [5] was “inactive” throughout. For the same compound, the Potency in test [4] is 5.49 µM (active).
For the compound `Cc1cc2cc3c(C)cc(=O)oc3c(C)c2o1`, the Potency entry in [1], in test [2], in [3], in [4], in [5] and in test [6] was “inactive” in each case. Also, the Potency result in test [7] is “inactive”.
For the compound `CCCCc1ccc2nc(NC(=O)OC)[nH]c2c1`, the Potency result in test [1], in test [2], in test [3] and in test [5] was “inactive” each time. The Potency was 53.1 nM (active) and 166 nM (active) in test [6]; 47.3 nM (active) and 118 nM (active) in test [7].
Regarding `Cc1cc(C2CCCCC2)n(O)c(=O)c1`, the Potency entry in test [1], in test [2], in test [4] and in [5] was “inactive” in each case. For the same compound, the Potency in test [6] is 5.8 µM (active) and 266 nM (active) and 7.42 µM (active); in test [7], 3.26 µM (active) and 266 nM (active) and 4.68 µM (active).
